# KDM5B inhibitor: blocks human KDM5B histone demethylase activity; KDM5B demethylase, FDH-coupled NADH fluorescence (FDH is formaldehyde dehydrogenase); actives 2.6% (n = 220,000); Potency, µM (titrated, usually from 57.7 µM), actives largely listed as inhibitors; active = well fitted inhibition curve with a large enough effect; also: 0% is about no effect; nearly all actives have a fitted effect of over 70% in size
#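 Inhibition is measured as reduced NADH fluorescence generation from FDH coupling to formaldehyde release. Truncated KDM5BΔAP at 200 nM final acts on H3K4me3 peptide (12.5 µM in substrate mix) in pH 7.5 HEPES buffer with Tween-20, 30 min, room temperature.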
# Starred values were filed as active, the others as inactive; i = inactive; ! = not confirmed by another sample. The full list was thinned out, with hits kept by preference. Potency is read from the fitted curve at half-maximal effect.
SMILES,KDM5B inhibitor
C[N+](C)(CCCCC(=O)O)C[Si](C)(C)C,i
Cc1ccc(-c2[nH]ncc2C=O)cc1C,i
Cc1ccc(CNC(=O)CCc2ncc(-c3ccc(C)c(C)c3)o2)cc1,i
CCOc1cc(C2/C(=C(\O)c3ccc(Cl)cc3)C(=O)C(=O)N2c2cc(C)on2)ccc1O (stereo not given),i
COC(=O)N1CCn2ncc(C(=O)Nc3ccc(Cl)cc3Cl)c2C1,i
CSc1ccc2c(c1)N(C(=O)COC(=O)c1ccc3c(c1)OCO3)c1ccccc1S2,i
O=C(NC1CCc2nn(CC3CC3)c(=O)n2CC1)c1ccc[nH]c1=O (stereo not given),28µM*
O=C(NC1CC1)c1ccc2nnc(-c3ccc(F)cc3)n2c1,126µM*
COc1cc(CNC(=O)c2cc(C3CC3)nc3onc(C)c23)cc(OC)c1OC,i
O=C(NCc1cccs1)C1(c2cccc(C(F)(F)F)c2)CCOCC1,i
O=C(c1ccoc1)N1CCCn2cc(-c3ccccc3)nc21,i
O=C(CN1CCN(CC(=O)N2CCCCCC2)CC1)NCCc1c[nH]c2ccccc12,i
COc1ccc(C(=O)N2CCc3nc(C)nc(-c4ccc(OC)cc4)c3CC2)cc1,i
c1ccc(Cn2ccnc2C2CCN(c3ncnc4ccsc34)CC2)nc1,i
Cc1cccc(CNC(=O)c2c(C)noc2-c2ccc3c(c2)OCO3)c1,32µM*
O=C(c1ccc(Cl)s1)N1CCC2(CC1)CN(c1ccncn1)CC2CO (stereo not given),i
COCCn1c(-n2nc(C)cc2C)nc2c1c(=O)n(Cc1cc(C)ccc1C)c(=O)n2C,i
COc1ccc(C)cc1NC(=O)CCc1ncc(-c2ccc(C)cc2)o1,i
Cc1cc2cc(-c3c(C)noc3C)nc(-c3ccc([S+](C)(=O)[O-])cc3)c2o1,35µM*
COc1ccccc1-c1noc(Cn2nc(C)c(S(=O)(=O)N3CCc4ccccc43)c2C)n1,i
COc1ccccc1CNC(=O)c1cc2c(N3CCSCC3)nc(C)cn2n1,7.1µM*
CC1(C(=O)Nc2ccc(C(N)=O)cc2)CCCc2cnc(Nc3ccccc3)nc21 (stereo not given),i
CC(C)CNC(=O)c1ccc2c(c1)C1(CCN(C)C1)CN2CC1CCOCC1 (stereo not given),35µM*
COc1ccc(C2Cn3nnc(-c4noc(-c5ccccn5)n4)c3CO2)cc1 (stereo not given),i
O=C(CSc1nc(CN2CCOCC2)nc2ccccc12)NCC1CCCCC1,i
SMILES,KDM5B inhibitor
CC(=O)c1ccc(OCCC(=O)OCc2ccc(C#N)cc2F)cc1,i
CCc1ccc(S(=O)(=O)c2nnn3c2nc(N2CCOCC2)c2ccccc23)cc1,i
Cc1ccc(CC(=O)NC(C)C(=O)N2CCN(c3ccccn3)CC2)cc1 (stereo not given),28µM*
Cn1c2c(c(=O)[nH]c1=O)C(c1ccc(C(=O)O)cc1)C1=C(N2)c2ccccc2C1=O (stereo not given),i
Cn1ccc2c(C(=O)NCc3cccnc3)nc(-c3ccc([S+](C)(=O)[O-])cc3)cc21,i
NC(=O)C1Cc2ccccc2CN1 (stereo not given),i
CN(C)c1nc2c(c(=O)[nH]1)CCN(Cc1ccc(Cl)cc1F)CC2,i
CCC(=O)N1CCCCCCNC(=O)[C@@H]2C[C@@H](C(=O)N3CCN(c4ccccn4)CC3)C[C@@H]21,28µM*
O=C(c1nc2ncccn2n1)N1CCCn2cc(-c3ccccc3)nc21,i
OC[C@@H]1CN(Cc2cccc3[nH]ccc23)C[C@H]1c1ccncc1,25µM*
Cc1ccc(S(C)(=O)=O)cc1C(=O)Nc1ccccc1N1CCOCC1,i
CNc1c(NC(=O)NCc2ccccc2)c(=O)oc2ccccc12,i
CCC(=O)N1CCc2c(C(=O)NCc3cccnc3)cccc21,i
COc1ccc(-c2nc3ncccc3[nH]2)cc1,32µM*!
O=C(CCC[C@H]1NC[C@@H]2C[C@H]1CN(Cc1ccccc1)C2)NCCN1CCCCC1,i
CCN(CC)c1sc(S(C)(=O)=O)nc1S(=O)(=O)c1ccc(C)cc1,i
Cn1cc(Cl)cc1C(=O)N[C@H](C1CCNCC1)C1CC(O)C1 (stereo not given in full),i
O=C(CSc1nnc2[nH]c(=O)c(Cc3ccccc3)nn12)Nc1cccc(Cl)c1,i
Cc1ccc(C(C)NC(=O)c2ccc3c(c2)OCCO3)c(C)c1 (stereo not given),i
CN(C)c1nc2c(c(=O)[nH]1)CCN(Cc1cc(F)c(F)c(F)c1)CC2,i
Cc1cccc(C(=O)Nc2ccc(S(=O)(=O)Nc3cnc4ccccc4n3)cc2)c1,i
Cc1ccc(-c2ccc(=O)n(C(C)C(=O)Nc3c(C)cc(C)cc3C)n2)cc1 (stereo not given),i
CN(C)C[C@@H]1CN(Cc2ccccc2)C[C@H]1NC(=O)c1cccn1C,i
Cc1c(C(=O)Nc2ccccc2)sc2c1C(c1ccncc1)CC(=O)N2 (stereo not given),i
Clc1ccc(N/N=C/c2cccc(/C=N/Nc3ccc(Cl)c(Cl)c3)c2)cc1Cl,i
SMILES,KDM5B inhibitor
Cc1ocnc1C(=O)N1CCC2(CC1)CN(CC(C)c1ccccc1)C(=O)O2 (stereo not given),i
Fc1ccc(CSc2cccc3cccnc23)cc1,i
O=C(NCCN1CCCCC1)C1(CCO)CCN(c2ncccn2)C1 (stereo not given),25µM*
Cc1cc(C)c(CNC(=O)c2cc(-c3ccc(CN(C)C)cc3)cc3ncn(C)c23)c(=O)[nH]1,i
Cc1ccc2oc(C(=O)Nc3cccc(Cl)c3C)cc(=O)c2c1,i
COc1ccc(CNC(=O)N2CCN(S(=O)(=O)c3cc(F)ccc3F)CC2)cn1,i
CCNC(=O)CC1COc2ccc(C(=O)NCCOC)cc2N1C (stereo not given),32µM*
CN(CCNC(=O)NC1CCC(C(F)(F)F)CC1)Cc1ccccc1 (stereo not given),i
O=C(NCc1ccco1)N1CCc2n[nH]c(=O)n2CC1,i
CN1Cc2cccn2CC1CNC(=O)c1ccccc1 (stereo not given),28µM*
CC1(C)CC(=O)C2=C(C1)OC(=O)CC2c1ccc2ccccc2c1 (stereo not given),i
CN(CC(=O)NC(N)=O)Cc1ccc(F)cc1F,i
CN1CC2(CCCN(Cc3cc4ccccc4n(C)c3=O)C2)OC1=O (stereo not given),22µM*
COc1cccc(C(=O)NCC2Cn3cccc3C(=O)N2C)c1 (stereo not given),i
Fc1ccccc1-c1cc2c(cn1)CN(Cc1cccnc1)CCN2,32µM*
CCOc1nc2ccccc2nc1N1CCC(C(=O)NCc2ccc(C)cc2)CC1,i
CCOC(=O)CSc1nc2ccccc2c(=O)n1-c1ccccc1OC,i
Cc1ccc(CNC(=O)c2nc(-c3nn(-c4ccc(F)cc4)c(=O)n(C)c3=O)no2)o1,i
O=C1OCCC1NCC(c1ccccc1)c1c[nH]c2ccccc12 (stereo not given),i
CCCCCNC(=O)Cc1csc2nc(C)c(-c3cc(C)n(-c4cccc(C)c4C)n3)c(=O)n12,32µM*
COc1ccc(NC(=O)C2CCCN(c3cnccn3)C2)c(OC)c1 (stereo not given),i
CC(C)=CC1C(C(=O)NCC2CN(CC(C)C)CCO2)C1(C)C (stereo not given),i
NCc1ccc(C(=O)N2CCCC2)cc1,i
Cc1cccc(C)c1-c1nc(C(=O)N2CCC(C#N)CC2)n2ccccc12,100µM*
O=C(CCc1nc(CS(=O)(=O)c2ccc(F)cc2)no1)NCCc1ccccc1Cl,i
O=C1CCCC2=C1C(c1ccsc1)CC(=O)N2c1ccccc1C(F)(F)F (stereo not given),i
Cc1ccc(B(O)O)c2cccnc12,i
C=CCN(C)C(=O)[C@@H](C)C1CC[C@@]2(C)Cc3sc(-c4cccnc4)nc3[C@@H](C)[C@@H]2[C@H]1O (stereo not given in full),32µM*
CC(=O)N1CCc2nc(-c3ccccc3)nc(-c3ccc(Cl)cc3)c2C1,i
CNC(=O)c1ccc(-c2nc(CN3CCN(C(=O)Nc4ccc(OC)cc4)CC3)c(C)o2)cc1,i

# Assay outcomes (PubChem)
